# “And” between values parts separate entries of the source, which are not always exact repeats. Equal values may be shown once. Records with an inconclusive call do not appear. The source made the active and inactive calls. Unless noted, no stated cut-off is given here; in the data, active means inhibition above about 80%; inactive means the rest.
# Columns and labels:
# [1] = tested on: Hepatitis C virus NS3 helicase; test: HCV NS3 helicase inhibitors, primary screen, biochemical, fluorescence polarization, LOPAC1280 library (AID 687035; in the data active means inhibition above about 37%); conditions: Purified HCV NS3 helicase, Cy5-dT15 ssDNA binding fluorescence polarization; stronger effect = higher value; concentration not given here
# [2] = Cy5 fluorescence quenching or enhancement artefacts, artefact control for HCV NS3 helicase inhibitor project, biochemical, LOPAC1280 (AID 687037; call rule not given here); conditions: Cy5-DNA-NS3h complex fluorescence interference counterscreen
# [3] = phospholipid biosynthesis inhibitors in animal cells, primary screen, cell-based, LOPAC library, screen 4 (AID 1347384; call rule not given here); conditions: phospholipid biosynthesis inhibition screen, at 10 µM
# [4] = viability rescue of complex I mutant cybrids, primary screen, cell-based, galactose medium, ATP luminescence (AID 1645843;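 active means z-score of at least 1.8 in each of two replicates, scored against plate mean and spread of sample wells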;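 further: positive z means more ATP and so rescue of galactose-driven cybrid death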); conditions: complex I mutant cybrid cells, 72 h, stronger effect = higher value
# [5] = growth inhibition of DIPG glioma cells, dose response, cell-based, SU-DIPG-XVII, MIPE5.0, CellTiter-Glo, qHTS (AID 1347060; cut-off not given, nearly all actives have AC50 up to about 26 µM;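 on AC50: cells exposed to compound for 48 hours before viability readout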); conditions: SU-DIPG-XVII viability, CellTiter-Glo ATP luminescence
# [6] = liver-stage malaria parasite growth inhibition, primary screen, cell-based, HepG2, luciferase luminescence, HepG2 viability (AID 624349; in the data active means parasite load remaining mostly below about 12%, no sharp cut-off; inactive means mostly above about 10%;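 further: 100% = mean of DMSO negative control wells on the same plate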); conditions: P. berghei liver stage in HepG2, luciferase luminescence, concentration not given here; parasite load remaining: stronger effect = lower value; viability: measured here: HepG2 viability without parasites
# [7] = LFS_MB_1R medulloblastoma cell growth inhibition, synergistic combos for chromothripsis tumors, cisplatin or BGB combos (AID 1671452); conditions: LFS_MB_1R medulloblastoma cells, stronger effect = higher value;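 further: cells exposed for 96 hours before readout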
# [8] = CRL2098 osteosarcoma cell growth inhibition, synergistic combos for chromothripsis tumors, BGB or cisplatin IC20 combos (AID 1671454); conditions: CRL2098 osteosarcoma cells, drug combinations, stronger effect = higher value;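 further: cells exposed for 96 h before readout; 0% = vehicle DMSO and 100% = killing by high DMSO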
# [9] = HD-MB03 medulloblastoma cell growth inhibition, synergistic combos for chromothripsis tumors, BGB or cisplatin IC20 combos (AID 1671455; in the data active means inhibition above about 83%;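 further: 0% = vehicle DMSO and 100% = high DMSO as cytotoxic control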); conditions: HD-MB03 medulloblastoma cells, stronger effect = higher value
# [10] = UWB1.289 ovarian carcinoma cell growth inhibition, synergistic combos for chromothripsis tumors, BGB or cisplatin combos (AID 1671456); conditions: UWB1.289 ovarian carcinoma cells, stronger effect = higher value;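 further: cells exposed to compound for four days; 0% = vehicle DMSO and 100% = killing by high DMSO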
# [11] = LFS_MB_2R medulloblastoma cell growth inhibition, synergistic combos for chromothripsis tumors, cisplatin combos (AID 1671457); conditions: LFS_MB_2R medulloblastoma cells, stronger effect = higher value;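 further: cells exposed to compound for four days before readout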
# [12] = UWB1.289_BRCA1 ovarian cancer growth, cell-based, BGB or cisplatin combinations (AID 1671459); conditions: UWB1.289 BRCA1 ovarian carcinoma, drug combinations, stronger effect = higher value
# [13] = human astrocyte viability loss, single and combined drugs, cytotoxicity control for chromothriptic childhood tumor combination screen, cell-based, BGB or cisplatin IC20 combos (AID 1671460); conditions: Human astrocytes, drug combinations, stronger effect = higher value;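 further: cells exposed to compounds for 96 hours before viability readout; 0% = vehicle and 100% = killing control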
# [14] = measured here: combination with cisplatin, at 0.5 µM
# [15] = measured here: combination with cisplatin, at 5 µM
structure (smiles),measurement,setting,value
CCN(CC)CCn1c(=O)c(Cc2ccc(OC)cc2)nc2ccccc21,inhibition,[1],0% (inactive)
same,fluorescence ratio (interference),[2],1 (inactive)
same,outcome,[3],inactive
same,z-score,[4],-0.075 (inactive)
CCN(c1cc(-c2ccc(CN3CCOCC3)cc2)cc(C(=O)NCc2c(C)cc(C)[nH]c2=O)c1C)C1CCOCC1,outcome,[5],inactive
Cc1cc2c(F)c(Oc3ncnn4cc(OC[C@@H](C)O)c(C)c34)ccc2[nH]1,AC50,[5],14.8 µM (active)
c1nc2nc(Nc3ccc(N4CCOCC4)cc3)nc(NC3CCCCC3)c2[nH]1,parasite load remaining,[6],59.2% (inactive)
same,viability,[6],68.1%
C/C(=C\C(=O)Nc1ccccc1C(=O)O)c1ccc2ccccc2c1,inhibition,[7]; at 0.5 µM,-15% (inactive) and -22.4% (inactive)
same,inhibition,"[7]; measured here: combination with BGB IC40, at 0.05 µM",-9.05% and -43.4%
same,inhibition,[7]; [14],-18.5% and -27.8%
same,inhibition,[7]; [15],-22.6% and -72.2%
same,inhibition,[8]; at 0.5 µM,-36.1% (inactive) and -95.9% (inactive)
same,inhibition,"[8]; measured here: combination with BGB at IC20, at 0.5 µM",-28.4% and -70.2%
same,inhibition,"[8]; measured here: combination with cisplatin at IC20, at 0.5 µM",-47.6% and -160%
same,inhibition,[9]; at 0.5 µM,-6.95% (inactive) and -18.5% (inactive)
same,inhibition,"[9]; measured here: combo with BGB at IC20, at 0.5 µM",-7.43% and -31.2%
same,inhibition,"[9]; measured here: combo with cisplatin at IC20, at 0.5 µM",-10.4% and -19.6%
same,inhibition,[10]; at 0.5 µM,9.98% (inactive) and -21.6% (inactive)
same,inhibition,"[10]; measured here: inhibition with BGB combination, at 0.05 µM",3.22% and -36.6%
same,inhibition,"[10]; measured here: inhibition with cisplatin combination, at 0.05 µM",-9.11% and -30.4%
same,inhibition,[11]; at 0.5 µM,-3.77% (inactive) and -16.3% (inactive)
same,inhibition,[11]; [14],1.51% and -14.7%
same,inhibition,[11]; [15],6.83% and -4.92%
same,inhibition,"[12]; BGB combination, concentration series, at 5 µM",-7.61% and -2.79%
same,inhibition,[12]; at 0.5 µM,-8.12% (inactive) and -20.7% (inactive)
same,inhibition,"[12]; cisplatin combination, concentration series, at 5 µM",1.63% and -4.56%
same,inhibition,[13]; at 0.5 µM,-12.6% (inactive) and 0.11% (inactive)
same,inhibition,"[13]; measured here: combo with BGB IC20, at 0.5 µM",-9.38% and 5.29%
same,inhibition,"[13]; measured here: combo with cisplatin IC20, at 0.5 µM",-22.2% and -3.59%
NC(N)=Nc1nc(CSCCC(N)=NS(N)(=O)=O)cs1,inhibition,[1],-3% (inactive)
same,fluorescence ratio (interference),[2],1 (inactive)
same,outcome,[3],inactive
same,z-score,[4],1.1 (inactive) and 1.27 (inactive)
CC(O)C1C(=O)N2C(C(=O)O)=C(SC3CNC(C(=O)N(C)C)C3)C(C)C12 (stereo not given),z-score,[4],0.545 (inactive)

# From PubChem BioAssay
